Counter-ions that a name gives are not always drawn.
What follows are compounds tested on Saccharomyces cerevisiae BY4741 SeMeCo community (assay: z-score of subpopulation abundance vs DMSO median, subpopulation auxotrophic for L; higher = larger share of this subpopulation than in DMSO controls). Details: 10 µM; 24 h; SM minimal medium; subpopulation (auxotrophy): L.
Procedure: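 Fluorescent four-plasmid SeMeCo (self-establishing metabolically cooperating S. cerevisiae BY4741 community; plasmids pH-mRuby2, pL-mWasabi, pU-eCFP, pM-TagRFP657) was grown 24 h in minimal SM medium with each Selleck FDA-approved drug at 10 µM in 384-well plates. Cells were fixed and imaged by high-content confocal microscopy. For each auxotrophic subpopulation (and the prototroph), a z-score gives the deviation from the DMSO vehicle-control population median.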
In the case of `CN1CC2c3ccccc3Oc3ccc(Cl)cc3C2C1` (stereo not given) [Asenapine maleate], the “z-score of subpopulation abundance” value is reported as 1.05.
For `O=C1c2cccc3c2[C@H](CCC3)CN1[C@@H]1CN2CCC1CC2` [Palonosetron], the “z-score of subpopulation abundance” value was -0.81.
With `CCOc1ccc2nc3cc(N)ccc3c(N)c2c1` [Ethacridine lactate monohydrate] the “z-score of subpopulation abundance” value was 1.84.
For `CC(C)COc1ccc(CNC(=O)N(Cc2ccc(F)cc2)C2CCN(C)CC2)cc1` [Pimavanserin], the “z-score of subpopulation abundance” value was -1.18.
With `O=C(O)CCC(=O)c1ccc(-c2ccccc2)cc1` [Fenbufen] the “z-score of subpopulation abundance” value was 0.14.
For `CC1(C)S[C@@H]2[C@H](NC(=O)[C@H](N)c3ccc(O)cc3)C(=O)N2[C@H]1C(=O)O` [Amoxicillin trihydrate], the “z-score of subpopulation abundance” value was 0.15.
For `CCN(CC)CC#CCOC(=O)C(O)(c1ccccc1)C1CCCCC1` (stereo not given) [Oxybutynin chloride], the “z-score of subpopulation abundance” value was -0.83.
With `O=C1CN2Cc3c(ccc(Cl)c3Cl)N=C2N1` [Anagrelide HCl] the “z-score of subpopulation abundance” value was -0.32.
For `Nc1ccc(S(=O)(=O)Nc2nccs2)cc1` [Sulfathiazole], the “z-score of subpopulation abundance” value was -0.12.
With `Oc1c(Cl)cc(Cl)c(Cl)c1Cc1c(O)c(Cl)cc(Cl)c1Cl` [Hexachlorophene] the “z-score of subpopulation abundance” value was -1.4.
`CCCc1nn(C)c2c(=O)[nH]c(-c3cc(S(=O)(=O)N4CCN(C)CC4)ccc3OCC)nc12` [Sildenafil Mesylate] was tested, and the “z-score of subpopulation abundance” value was 0.21.
`O=C(O)c1ccccc1O` [Salicylic acid] was tested, and the “z-score of subpopulation abundance” value was -0.26.
In the case of `CC(C)NNC(=O)c1ccncc1` [Iproniazid], the “z-score of subpopulation abundance” value is reported as -0.39.
For `CC1(C)S[C@@H]2[C@H](NC(=O)[C@H](N)c3ccc(O)cc3)C(=O)N2[C@H]1C(=O)O` [Amoxicillin Sodium], the “z-score of subpopulation abundance” value was -0.33.
For `O=C(O)c1cc(O)c2c(c1)[C@H]([C@H]1c3cc(C(=O)O)cc(O)c3C(=O)c3c(O[C@@H]4O[C@H](CO)[C@@H](O)[C@H](O)[C@H]4O)cccc31)c1cccc(O[C@@H]3O[C@H](CO)[C@@H](O)[C@H](O)[C@H]3O)c1C2=O` [Sennoside A], the “z-score of subpopulation abundance” value was -0.65.
In the case of `CC1(C)S[C@@H]2[C@H](NC(=O)[C@H](N)c3ccccc3)C(=O)N2[C@H]1C(=O)O` [Ampicillin Trihydrate], the “z-score of subpopulation abundance” value is reported as 0.35.
In the case of `C[n+]1ccccc1/C=N/O` [Pralidoxime chloride], the “z-score of subpopulation abundance” value is reported as -0.96.
For `Cc1noc(NS(=O)(=O)c2ccc(N)cc2)c1C` [Sulfisoxazole], the “z-score of subpopulation abundance” value was 0.65.
`CCCC1CC(C(=O)NC(C(C)Cl)C2OC(SC)C(O)C(O)C2O)N(C)C1` (stereo not given) [Clindamycin alcoholate] was tested, and the “z-score of subpopulation abundance” value was 1.51.
`C=C[C@H]1CN2CC[C@H]1C[C@@H]2[C@@H](O)c1ccnc2ccc(OC)cc12` [Quinidine sulfate] was tested, and the “z-score of subpopulation abundance” value was 2.41.
`CNCCCN1c2ccccc2CCc2ccccc21` [Desipramine Hydrochloride] was tested, and the “z-score of subpopulation abundance” value was 0.26.
For `CC1(C)S[C@@H]2[C@H](NC(=O)[C@H](N)c3ccccc3)C(=O)N2[C@H]1C(=O)OCOC(=O)[C@@H]1N2C(=O)C[C@H]2S(=O)(=O)C1(C)C` [Sultamicillin Tosylate], the “z-score of subpopulation abundance” value was -0.36.
For `Oc1ccc([C@H]2COc3cc(O)ccc3C2)cc1` [Equol], the “z-score of subpopulation abundance” value was -0.21.
`CC1=Nc2ccc(Cl)cc2S(=O)(=O)N1` [Diazoxide] was tested, and the “z-score of subpopulation abundance” value was -0.67.
In the case of `CC[C@@H](CO)NCCN[C@@H](CC)CO` [Ethambutol 2HCl], the “z-score of subpopulation abundance” value is reported as 0.27.
`COc1cc([C@@H]2c3cc4c(cc3[C@@H](O[C@@H]3O[C@@H]5CO[C@@H](C)O[C@H]5[C@H](O)[C@H]3O)[C@H]3COC(=O)[C@H]23)OCO4)cc(OC)c1O` [Etoposide] was tested, and the “z-score of subpopulation abundance” value was 0.2.
`C=C[C@]1(C)C[C@@H](OC(=O)CSC(C)(C)CNC(=O)[C@H](N)C(C)C)[C@]2(C)[C@H](C)CC[C@]3(CCC(=O)[C@H]32)[C@@H](C)[C@@H]1O` [Valnemulin HCl] was tested, and the “z-score of subpopulation abundance” value was 0.38.
In the case of `CC(C(=O)O)c1ccc2c(c1)[nH]c1ccc(Cl)cc12` (stereo not given) [Carprofen], the “z-score of subpopulation abundance” value is reported as -0.33.
`Nc1nc(N)c2nc(-c3ccccc3)c(N)nc2n1` [Triamterene] was tested, and the “z-score of subpopulation abundance” value was 3.9.
`C=CCc1ccc(O)c(-c2ccc(O)c(CC=C)c2)c1` [Honokiol] was tested, and the “z-score of subpopulation abundance” value was -0.29.
For `O=C1OCCN1/N=C/c1ccc([N+](=O)[O-])o1` [Furazolidone], the “z-score of subpopulation abundance” value was 2.57.
`Cc1onc(-c2c(F)cccc2Cl)c1C(=O)N[C@@H]1C(=O)N2[C@@H]1SC(C)(C)[C@@H]2C(=O)O` [Flucloxacillin sodium] was tested, and the “z-score of subpopulation abundance” value was -0.25.
For `C[C@H](NCc1ccc(OCc2cccc(F)c2)cc1)C(N)=O` [Safinamide Mesylate], the “z-score of subpopulation abundance” value was 0.79.
For `CN[C@@H]1[C@H](O[C@H]2[C@H](O[C@H]3[C@H](O)[C@@H](O)[C@H](NC(=N)N)[C@@H](O)[C@@H]3NC(=N)N)O[C@@H](C)[C@]2(O)CO)O[C@@H](CO)[C@H](O)[C@H]1O` [Dihydrostreptomycin sulfate], the “z-score of subpopulation abundance” value was 0.01.
In the case of `COc1ccc2cc(CCC(C)=O)ccc2c1` [Nabumetone], the “z-score of subpopulation abundance” value is reported as -1.25.
With `Cc1cc(O)cc(C)c1Cl` [Chloroxylenol] the “z-score of subpopulation abundance” value was 0.85.
`CC[C@H](C)C[C@H](C)CCCCCCCCC(=O)N[C@H]1C[C@@H](O)[C@@H](NCCN)NC(=O)[C@@H]2[C@@H](O)CCN2C(=O)[C@H]([C@H](O)CCN)NC(=O)[C@H]([C@H](O)[C@@H](O)c2ccc(O)cc2)NC(=O)[C@@H]2C[C@@H](O)CN2C(=O)[C@H]([C@@H](C)O)NC1=O` [Caspofungin Acetate] was tested, and the “z-score of subpopulation abundance” value was 5.93.
In the case of `CCN(CC)C(=O)N1CCN(C)CC1` [Diethylcarbamazine citrate], the “z-score of subpopulation abundance” value is reported as -0.21.
With `Clc1ccc(C(Cn2ccnc2)OCc2c(Cl)cccc2Cl)c(Cl)c1` (stereo not given) [Isoconazole nitrate] the “z-score of subpopulation abundance” value was -3.43.
In the case of `Oc1ccc(Cl)c2cccnc12` [Cloxiquine], the “z-score of subpopulation abundance” value is reported as -1.33.

Reference: the supplement of paper PMC8975748
